Bioassay records from PubChem.
ROC1-CUL1 inh: inhibitors of human ROC1-CUL1 ubiquitin ligase activity | hit rate 0.6% among 140,000 | inhibition, % at 10 µM | P62877+Q13616 | in vitro K48 di-Ub FRET, acceptor:donor ratio, 45 min | AID 1347404; in the data active means inhibition above about 25%
Numbers without * were called inactive. This excerpt belongs to a sample that is enriched for hits.

Screening CCCCCCCCCCCCS(=O)(=O)CC(O)c1ccccc1 (configuration not stated) returned ROC1-CUL1 inh -2.
`CN(C)S(=O)(=O)N1CCC(C2CCN(CCc3ccccc3)C2)CC1` (configuration not stated) gave ROC1-CUL1 inh -5.
For Cc1ccc(C(=O)c2coc3c2C(=O)C(=O)C(Br)=C3)cc1 the results were ROC1-CUL1 inh 96*.
CCc1ccc(NC(=O)CSc2nc3c(oc4ccccc43)c(=O)n2-c2cccc(C)c2)cc1 was read as ROC1-CUL1 inh -1.
`OCNc1nc2c3ccccc3nc(CCN3CCCCC3)n2n1` gave ROC1-CUL1 inh 46*.
CCOc1ccc(NC(=S)NCCCO)cc1 was read as ROC1-CUL1 inh 8.
For O=C(NCc1cccnc1)C1CCCC1 the results were ROC1-CUL1 inh 9.
For CCOC(=O)c1ccccc1Nc1cc(C)nc2nc(-c3ccco3)nn12 the results were ROC1-CUL1 inh -4.
For CC1=Nc2cc(C(=O)NC(C)C)ccc2Sc2ccc(C)cc21 the results were ROC1-CUL1 inh 1.
`CCCCNC(=O)N1CCN(Cc2ccccc2)CC1` gave ROC1-CUL1 inh 10.
For O=C(NCCc1ccccc1)C(=O)Nc1cccc(Br)c1 the results were ROC1-CUL1 inh 6.
O=[N+]([O-])c1ccc(O)c(C=Nc2cc(Cl)cc(Cl)c2)c1 was read as ROC1-CUL1 inh -5.
Screening Cc1ccc(N(C)C(=O)C2CCN(S(=O)(=O)c3cn(C)cn3)CC2)cc1 returned ROC1-CUL1 inh 8.
`Cc1ccc(C(=O)O)cc1-n1c(C)ccc1C` gave ROC1-CUL1 inh 96*.
`COC(=O)c1cc2c(-c3ccccc3)cc3ccccn3c-2c1C(=O)OC` gave ROC1-CUL1 inh 5.
`C1=C(c2ccccc2)N2C(=NN=C(c3ccccc3)C2c2ccccc2)S1` (configuration not stated) gave ROC1-CUL1 inh 41*.
For CCOCc1nn2c(-c3ccc(C(F)(F)F)cc3)nnc2s1 the results were ROC1-CUL1 inh 11.
C=CCN1C(=O)N=C(Cc2ccc(-c3cccc(Br)c3)o2)C1=O was read as ROC1-CUL1 inh -1.
C#CCOc1ccc(/C=C2\C(=O)N(c3ccc(C(=O)OCC)cc3)N=C2C(F)(F)F)cc1OCC was read as ROC1-CUL1 inh 41*.
`CN1C(=O)/C(=C/c2ccc3c(c2)OCO3)SC1=Nc1ccc(C(=O)O)cc1` gave ROC1-CUL1 inh 12.
CCc1cccc(C)c1NC(=O)CCn1nc(C)c2c(C)n(-c3ccccc3)nc2c1=O was read as ROC1-CUL1 inh 2.
For Cc1cccc(NC(c2ccccc2F)c2ccc3cccnc3c2O)n1 (configuration not stated) the results were ROC1-CUL1 inh 0.
`COc1ccc(C(=O)Nc2ccnn2C2CCN(Cc3ccc(C)s3)CC2)cc1` gave ROC1-CUL1 inh -4.
Screening C=C(C)Cn1c(=S)[nH]c2sc3c(c2c1=O)CC(C)(CC)OC3 (configuration not stated) returned ROC1-CUL1 inh 1.
Screening Cc1cc(C)cc(NC(=O)c2sc3nc(-c4cc5ccccc5oc4=O)[nH]c(=O)c3c2C)c1 returned ROC1-CUL1 inh 5.
Screening Cc1c(NC(=O)Cc2ccc(Cl)cc2)cccc1-c1nc2cccnc2s1 returned ROC1-CUL1 inh 6.
Screening COc1ccc(C2C(C(=O)OCc3ccccc3)C(C)=Nc3nnnn32)cc1 (configuration not stated) returned ROC1-CUL1 inh 0.
`Cc1ccc(N2NC(=O)/C(=C\c3ccc(N(C)C)c(Br)c3)C2=O)cc1Cl` gave ROC1-CUL1 inh 2.
For N#CC1=C(c2ccco2)C2CCCCC2=NC1=S (configuration not stated) the results were ROC1-CUL1 inh 1.
Screening Cc1ccc2nsnc2c1S(=O)(=O)Nc1ccccc1Br returned ROC1-CUL1 inh -1.
`CCc1ccc(/C=C2\C(=O)NC(=S)N(C)C2=O)cc1` gave ROC1-CUL1 inh -2.
For Cn1c(SCCc2ccccc2)nc2c(c1=O)C1(CCCC1)Cc1ccccc1-2 the results were ROC1-CUL1 inh -5.
Screening CC1C(=NC(=O)CSc2nnc(-c3ccccc3)n2-c2ccccc2)C(=O)N(c2ccccc2)N1C (configuration not stated) returned ROC1-CUL1 inh -3.
Screening O=C1CC(=O)c2sc3nc(-c4ccccc4)ccc3c2N1 returned ROC1-CUL1 inh 1.
`Cc1cccc2c1OC(=O)C(C(c1ccc(N(C)C)cc1)C1C(=O)Oc3c(C)cccc3C1=O)C2=O` (configuration not stated) gave ROC1-CUL1 inh 92*.
Screening CCc1noc(C)c1C(=O)NC(C)c1ccc(C(C)(C)C)cc1 (configuration not stated) returned ROC1-CUL1 inh 12.
`O=C(Nc1ccc2nc(SCC(=O)N3CCCC3)sc2c1)c1ccccc1Cl` gave ROC1-CUL1 inh 9.
Screening CCOC(=O)C1=C(c2ccccc2)N=c2s/c(=C/c3ccccc3O)c(=O)n2C1c1cccc(OC)c1 (configuration not stated) returned ROC1-CUL1 inh 1.
Screening O=C(CSc1nc2ccccc2c(=O)[nH]1)c1ccc(O)c(O)c1 returned ROC1-CUL1 inh 103*.
`Oc1ccc(NCc2ccc(Br)cc2)cc1` gave ROC1-CUL1 inh 76*.
